Several values for one entry are separate records, joined by “and”; a condition that tells them apart may be missing. Equal values may be shown once. Unmarked numbers belong to inactive results. No rule for the calls is given here.

Sequence of Pantothenate synthetase (Mycobacterium tuberculosis (strain ATCC 25618 / H37Rv)) (P9WIL5 whole entry, looked up): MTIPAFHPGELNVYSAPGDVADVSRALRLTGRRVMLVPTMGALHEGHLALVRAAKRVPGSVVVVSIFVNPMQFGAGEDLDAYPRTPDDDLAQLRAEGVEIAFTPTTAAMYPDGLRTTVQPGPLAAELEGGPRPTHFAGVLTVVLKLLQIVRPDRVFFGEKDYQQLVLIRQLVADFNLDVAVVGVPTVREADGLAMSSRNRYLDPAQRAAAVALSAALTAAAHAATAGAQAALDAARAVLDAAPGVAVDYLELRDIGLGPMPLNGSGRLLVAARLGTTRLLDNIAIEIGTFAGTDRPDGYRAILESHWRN

The assay has as its target Pantothenate synthetase (Mycobacterium tuberculosis (strain ATCC 25618 / H37Rv)) (UniProt P9WIL5). Kind of assay: Recombinant Mtb pantothenate synthetase (PanC) inhibitors, coupled enzyme, confirmatory (AID 375).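 Also: 0% = full reaction with vehicle and 100% = no enzyme background.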 The settings on record: coupled enzyme assay; at 10 µM, hits give high values.
As for `CCN(C(=O)CN1CCN(c2ccccc2OC)CC1)c1c(N)n(Cc2ccccc2)c(=O)[nH]c1=O`, the inhibition is 0%.

As to `Cc1ccnc(NS(=O)(=O)c2ccc(N=CC3=C(O)CC(C)(C)CC3=O)cc2)n1`, the inhibition is 11%.

`Cc1ccccc1NC(=O)Cc1nnc(SCC(=O)N2CCN(c3ccccc3)CC2)n1C`: the inhibition was 4%.

For `COc1ccccc1-c1nnc(SCc2ccccn2)n1C`, the inhibition was 0%.

Turning to `COc1ccc(C(F)(F)F)cc1NC(=O)c1nc2nc(C)cc(C(F)F)n2n1`, the inhibition is 1%.

As to `CCOC(=O)c1ccc(S(=O)(=O)Nc2cc(C(C)(C)C)no2)cc1`, the inhibition was 2%.

For the compound `CCn1nccc1C(=O)Nc1nccs1`, the inhibition was 5%.

Regarding `COc1ccc2ccccc2c1CN1CCCC(CO)C1` (stereo not given), the inhibition was 0%.

Take `COCCn1c(C)cc(C(=O)COC(=O)c2n[nH]c3ccccc23)c1C`: the inhibition is 1%.

In the case of `CC(=O)Nc1ccc2nc(-c3cccnc3)[nH]c2c1`, the inhibition is 0%.

For the compound `COC(=O)C1=C(C)Nc2ncnn2C1c1ccc(C)o1` (stereo not given), the inhibition was 0%.

On to `C/C(N)=C(/C#N)C(=O)COC(=O)c1cc(S(=O)(=O)N2CCCCC2)ccc1C`, for which the inhibition is 0%.

Turning to `Cc1nn(-c2ccccc2)c(Cl)c1C1C(C#N)=C(N)OC2=C1C(=O)CC(C)(C)C2` (stereo not given), the inhibition is 0%.

Regarding `CCOC(=O)c1c(C)[nH]c(C(=O)COC(=O)c2ccc(F)c(S(=O)(=O)N3CCOCC3)c2)c1C`, the inhibition was 4%.

In the case of `Cc1noc(C)c1CSc1nnc(-c2ccncc2)n1-c1cccc(Cl)c1C`, the inhibition is 0%.

Turning to `Nc1ccc(C(=O)O)c(O)c1`, the inhibition was 1% and 0%.

Regarding `O=C(CCn1c(=O)oc2ccccc21)NCCN1CCc2ccccc2C1`, the inhibition is 0%.

Consider `CCOc1ccc(OCCCCN(C)C)cc1`, for which the inhibition was 2%.

In the case of `CCOC(=O)CC(=O)c1cc(OC)c(OC)c(OC)c1`, the inhibition was 0%.

With `CCOC(=O)c1[nH]c2ccc(C)cc2c1N=C(C)N(C)C`, the inhibition was 11%.

For `Cc1ccc2nc(NCCCN3CCOCC3)c(C=NCCCN3CCOCC3)c(=O)n2c1`, the inhibition is 0%.

With `CCS(=O)(=O)N1CCCC(C(=O)NCCc2ccc(OC)c(OC)c2)C1` (stereo not given), the inhibition is 4%.

As to `CN(C)c1oc(-c2ccccc2Cl)nc1C#N`, the inhibition was 4%.

Take `COC(=O)c1[nH]c2ccc(C)cc2c1NC(=O)CN1CCCc2ccccc21`: the inhibition is 3%.

Turning to `C=CCN1C(=O)C2(/C(=C(\O)c3ccc4c(c3)OCCO4)C(=O)C(=O)N2CCCOC)c2ccccc21` (stereo not given), the inhibition is 0%.

`COc1ccc(-c2ccc(-c3nnn(CC(C)=O)n3)cc2)cc1`: the inhibition was 2%.

On to `Nc1nc(CSCc2ccccc2)nc(N2CCOCC2)n1`, for which the inhibition is 1%.

In the case of `CCn1c(SCC(=O)N2CCN(c3ccc(Cl)cc3)CC2)nc2ccccc2c1=O`, the inhibition is 0%.

In the case of `Cc1cc(C)cc(N2CCCn3c2nc2c3c(=O)n(CCN3CCOCC3)c(=O)n2C)c1`, the inhibition is 7%.

Consider `O=C1c2ccccc2NC(c2ccco2)N1O` (stereo not given), for which the inhibition was 5%.

Consider `Nc1nc(-c2ccccc2Br)cs1`, for which the inhibition is 3%.

As for `CN(CC(=O)NCCC1=CCCCC1)S(=O)(=O)c1ccc2c(c1)CCC(=O)N2`, the inhibition is 0%.

`Cc1cc(C)c2c(N)c(C(=O)N3CCN(c4ncccn4)CC3)sc2n1`: the inhibition is 3%.

In the case of `CCc1ccccc1N=C1SCC(=O)N1C`, the inhibition is 0%.

`CCCN(CC1CC1)C(=O)Nc1ccccc1C`: the inhibition was 1%.

`COc1ccc(OCC(O)Cn2c(Br)nc3c2c(=O)[nH]c(=O)n3C)cc1` (stereo not given): the inhibition was 11%.

Consider `CCOc1cc(C)c(C(C)C)cc1S(=O)(=O)N1CCN(C)CC1`, for which the inhibition was 0%.

Turning to `Cn1c(=O)c2c(nc(NCCCO)n2C/C=C/c2ccccc2)n(C)c1=O`, the inhibition is 4%.

Consider `Fc1ccccc1C(c1nnnn1Cc1ccc2c(c1)OCO2)N1CCN(Cc2ccccc2)CC1` (stereo not given), for which the inhibition is 3%.

As to `O=C1C2C3C=CC(C3=C3CCCCC3)C2C(=O)N1c1ccccc1` (stereo not given), the inhibition is 0%.

By inhibition is commonly meant how much of the control response was suppressed.

Values taken from PubChem BioAssay.
